Most compounds without a hit are left out; they make up all but 2.6% or so of the library.
MLLE-PAM2 inh: blocks PAM2 peptide binding to the PABP1 MLLE domain; GST-MLLE / FITC-PAM2 fluorescence polarization; AID 588489; hit rate 0.36% among 360,000; inhibition, % at 20 µM; P11940; in the data active means inhibition above about 35%, passing the limit was not always enough;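 further: plate controls were DMSO wells with GST-MLLE for no effect and wells lacking GST-MLLE protein for full effect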
Target sequence (P11940 whole entry, looked up, the tested form may be a part): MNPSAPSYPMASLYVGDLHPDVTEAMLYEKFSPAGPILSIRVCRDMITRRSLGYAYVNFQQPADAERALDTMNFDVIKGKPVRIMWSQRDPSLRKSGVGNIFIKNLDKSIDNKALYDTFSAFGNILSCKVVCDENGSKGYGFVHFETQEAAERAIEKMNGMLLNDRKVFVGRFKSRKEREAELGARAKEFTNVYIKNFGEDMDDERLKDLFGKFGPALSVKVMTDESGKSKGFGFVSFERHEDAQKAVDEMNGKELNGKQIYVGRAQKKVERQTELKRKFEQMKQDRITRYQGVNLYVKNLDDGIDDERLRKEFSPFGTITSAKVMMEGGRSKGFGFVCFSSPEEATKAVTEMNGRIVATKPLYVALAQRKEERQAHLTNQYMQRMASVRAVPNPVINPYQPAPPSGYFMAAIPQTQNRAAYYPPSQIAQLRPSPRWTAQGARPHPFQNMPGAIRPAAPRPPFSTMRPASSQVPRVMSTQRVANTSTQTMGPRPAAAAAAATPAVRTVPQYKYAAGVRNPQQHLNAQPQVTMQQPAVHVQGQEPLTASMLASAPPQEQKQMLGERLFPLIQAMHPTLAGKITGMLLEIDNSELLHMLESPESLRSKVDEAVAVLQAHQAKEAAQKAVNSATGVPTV
ABCB6 inh 2: blocks the human ABCB6 transporter; fluorescence ratio to DMSO, % at 10 µM; K562-ABCB6 porphyrin accumulation, flow cytometry, 1 h; active compounds read low; hit rate 0.19% among 360,000;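 active means fluorescence ratio to DMSO below 75%, the collection mean minus 3 SD; inconclusive means too few cells collected in the well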;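 further: signal is porphyrin accumulated inside mitochondria; 100% equals median channel fluorescence of DMSO control wells; lower ratio means ABCB6 inhibition with less porphyrin fluorescence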
PHOSPHO1 block: inhibitors of human PHOSPHO1 phosphatase; Q8TCT1; recombinant PHOSPHO1, absorbance phosphatase assay; inhibition, % at 13.3 µM; hit rate 1.1% among 290,000; in the data active means inhibition above about 60%
eIF4H FP inh: inhibitors of RNA binding by human eIF4H; hit rate 0.94% among 290,000; inhibition, % at 35 µM; Q15056; eIF4H fluorescence polarization binding assay;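 further: calls also rest on retests at 20 µM and on dose response follow-up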
PABP FP inh: blocks human PABP binding to poly(A) RNA. P11940. fluorescence polarization. calls only at 35 µM. hit rate 1% among 290,000;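 further: calls also rest on retests at 20 µM and on dose response follow-up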
AI-2 QS mod: modulates the Vibrio harveyi AI-2 quorum sensing system; activity change, % at 7.5 µM; Vibrio harveyi JMH597 AI-2 luminescence/OD600 ratio, 9 h; active compounds read low; strain lacks LuxN and CqsS sensors; 0 = neutral-control median; AID 2094; hit rate 0.4% among 300,000; in the data active means activity change below about -75%, passing the limit was not always enough; inconclusive means no clear call, values can overlap the other calls;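 further: luminescence divided by OD600 gain over 9 h not by final OD600 alone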
* hit, by the source's call; i = inactive; ? = inconclusive; · = no result given; + = active, no number. Unless noted, how the calls were made is not given here.

SMILES	MLLE-PAM2 inh	ABCB6 inh 2	PHOSPHO1 block	eIF4H FP inh	PABP FP inh	AI-2 QS mod
Oc1c(Br)cc(Br)cc1/C=N/n1c(-c2ccccc2)n[nH]c1=S	-57	97	-123	1	i	72
COc1ccc(CN2C(=O)c3cccnc3C2=O)cc1S(=O)(=O)NC1CCCCC1	-3	100	69*	-5	i	1
CCOC(=O)c1ccc(NC(=O)Nc2nncs2)cc1	6	99	·	·	·	·
c1ccc(-c2cc3nc(NCc4cccs4)nc(NCc4ccc5occc5c4)c3s2)cc1	-13	101	·	·	·	·
CCCCn1c(O)c2n(c1=O)Cc1ccccc1N=C2c1ccc(C)cc1	-4	101	·	·	·	·
CCN(CC)c1ccc(/C=N/NC(=O)c2cccc(S(=O)(=O)Nc3ccccc3OC)c2)cc1	4	109	21	52*	i	25
CN(C)CCN1CCN(C2CN(Cc3ccc(F)cc3)S(=O)(=O)C2)CC1 (centres undefined)	7	94	·	·	·	·
N#Cc1c(N)[nH]c(=S)c(C#N)c1-c1ccccc1	-14	96	96*	1	i	10
CCN(c1ccc(NC(=O)COC(=O)c2ccc(S(=O)(=O)N3CCCC3)cc2)cc1)C(C)C	-12	100	104*	3	i	7
COc1cccc2sc(Nc3nnc(-c4ccc(F)cc4)o3)nc12	-2	97	-46	17	i	20
CC(=O)Nc1ccc(C2=NNC(=Nc3ccc(S(=O)(=O)N4CCOCC4)cc3)SC2)cc1	-1	95	65*	1	i	22
COc1cccc(NC(=S)NNC(=O)c2c([N+](=O)[O-])c(C)nn2C)c1	12	97	82*	14	i	27
S=c1[nH]nc(-c2cc(-c3ccccc3)n[nH]2)n1/N=C/C=C/c1ccco1	3	101	23	102*	+	52
COc1cc(C(=O)N2CCCCC2c2cc(C(=O)Nc3ccccc3)no2)cc(OC)c1C (centres undefined)	5	93	·	·	·	·
Cc1cc2ncn(-c3ncccc3[N+](=O)[O-])c2cc1C	61*	98	4	-10	i	32
CN1c2ccccc2C(C)(C)C12CCCC(=O)N2 (centres undefined)	18	105	87*	-5	i	8
O=C1CC(=O)N(C2CCCCC2)C(=O)N1c1ccccc1S(=O)(=O)Oc1ccccc1	-106	92	·	·	·	·
O=C1C=C(N(CCO)Cc2ccccc2)c2ccccc2C1=O	7	105	40	0	i	40
CC(=O)Nc1ccc(C(=O)/C=C/c2ccco2)cc1	10	111	0	?	+	15
COc1ccc(/C=C2/SC(c3ccc(C)cc3)=NC2=O)cc1OC	120	129	74*	?	?	15
Cc1csc(Nc2ccc(Cl)cc2)n1	-4	96	44	-4	i	47
COc1ccc(/C(C)=N\NC(=O)CSc2nnc(C)s2)cc1	48*	101	-3	-8	i	7
CCCCn1nnnc1C(c1ccccc1)N1CCN(c2ccc(C)cc2)CC1 (centres undefined)	·	102	·	·	·	·
COc1ccc(Nc2cc(C(=O)NCCCN3CCN(C)CC3)c3ccccc3n2)c(OC)c1	8	95	67*	-9	i	7
CC(C)c1nnc(NC(=O)CS(=O)(=O)Cc2ccccc2)s1	41*	100	41	-2	i	-3
SMILES	MLLE-PAM2 inh	ABCB6 inh 2	PHOSPHO1 block	eIF4H FP inh	PABP FP inh	AI-2 QS mod
O=C(c1cccn2c(=O)c3ccccc3nc12)N1CCN(c2ccccn2)CC1	-1	94	11	1	i	8
Cn1c(-c2sccc2OCc2ccc(Cl)cc2Cl)n[nH]c1=S	-13	91	12	2	i	74
CCCNC(=O)C1(C)CCN(Cc2ccc(C(=O)OCC)cc2)C1 (centres undefined)	5	94	·	·	·	·
Cc1ccc(C2C(C#N)=C(N)Oc3c2oc(CO)cc3=O)o1 (centres undefined)	4	96	7	45*	i	0
Clc1ccc(Sc2ccc(/C=N/n3cnnc3)o2)cc1	13	98	31	6	i	-42
Cc1cccc(C)c1OCc1cc(C(=O)N(C)Cc2cc(C3CC3)n[nH]2)no1	8	95	53	4	i	34
CC1(C(=O)NS(=O)(=O)c2ccc(Cl)s2)CCN1C(=O)C1(c2ccccc2)CCCC1 (centres undefined)	2	94	·	·	·	·
CC1(C(=O)NS(=O)(=O)c2ccc(Cl)s2)CCN1C(=O)Cc1ccc(Cl)cc1Cl (centres undefined)	-1	100	·	·	·	·
CC(C)CC(=O)Nc1ccc(C(=O)NNC(=S)NC(=O)C2CCCCC2)cc1	17	96	93*	15	i	18
Cc1cc(C(=O)CSc2nnc(-c3ccc(Cl)cc3)n2CC2CCCO2)c(C)n1C (centres undefined)	-4	98	-18	2	i	5
COc1ccccc1/C=C/C=N/n1c(-c2ccc(C)cc2)n[nH]c1=S	-43	98	86*	2	i	34
O=S(=O)(NC(=S)NC1CCCCC1)c1cccs1	52*	101	15	2	i	39
CCc1nc2ccc(C(=O)NC3CCN(Cc4ccccc4)CC3)cn2c1N(CC)Cc1cccc(Br)c1	9	97	·	·	·	·
CCc1nnc(NC(=O)CSc2nnc(Cc3ccccc3)n2Cc2ccccc2)s1	-53	93	31	2	i	11
CCOC(=O)C1CCCN(C(=O)c2cccc(C(F)(F)F)c2)CC1 (centres undefined)	-5	99	·	·	·	·
CC1Cc2ccccc2N1C(=S)NC(=O)c1ccco1 (centres undefined)	5	96	32	2.5*	+	32
CN(C)c1ccc(CC(=O)N2CCCC(c3cc(C(=O)Nc4ccc(F)c(Cl)c4)no3)C2)cc1 (centres undefined)	0	96	·	·	·	·
CCN1CCc2c(sc(NC(=S)NC(=O)c3ccc(Cl)cc3)c2C(N)=O)C1	-52	170	67*	95	i	-12
CCCc1ccc(C(O)c2ncc(-c3cccc(C)c3)[nH]2)cc1 (centres undefined)	14	96	·	·	·	·
Cc1ccc(C)c(NC(=S)NC(=O)c2cncc(Br)c2)c1	40*	97	·	·	·	13
O=C(C(=Cc1ccc(O)cc1)c1ccccc1)c1ccccc1	·	105	·	·	·	·
O=c1c(-c2c(O)cc(O)c3c(=O)cc(-c4ccc(O)cc4)oc23)c(-c2ccc(O)cc2)oc2cc(O)cc(O)c12	-14	95	8	95*	+	·
COc1ccc(NS(=O)(=O)c2cccc(C(=O)NNC(=O)c3cccn3C)c2)cc1	-16	101	38	74*	i	16
COc1cc(NC(=O)c2cc(-c3cc(F)ccc3OC(C)C)n[nH]2)cc(OC)c1OC	10	83	·	·	·	·
